A short description of experiment [1]: NCI Yeast Anticancer Drug Screen. Data for the rad50 strain (AID 155).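 Further: 0% = growth of vehicle-only cultures of the same strain.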 Particulars: S. cerevisiae rad50 strain growth inhibition, hits give high values. The procedure, abridged:
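Compounds were tested on a yeast strain with an engineered DNA damage repair alteration; the reported value is growth inhibition normalised to vehicle treatment.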

A short description of experiment [2]: NCI Yeast Anticancer Drug Screen. Data for the mec2-1 strain (AID 157). The conditions noted are these: S. cerevisiae mec2-1 strain, hits give high values. Summed up: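 Mutant yeast (mec2-1) grown with compound; growth inhibition relative to vehicle control reported.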
Experiment [3] is described as follows: NCI Yeast Anticancer Drug Screen. Data for the sgs1 mgt1 strain (AID 161).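 Further: 0% = growth of cultures given vehicle only.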 Particulars: S. cerevisiae sgs1 mgt1 strain, hits give high values. The procedure, abridged:
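Percent growth inhibition was derived by comparing compound-exposed mutant yeast with vehicle-exposed cultures. The strain carries alterations in DNA damage repair.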

Experiment [4] can be described thus: NCI Yeast Anticancer Drug Screen. Data for the cln2 rad14 strain (AID 165).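 Further: 0% = growth equal to vehicle treated cultures.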 Particulars: S. cerevisiae cln2 rad14 strain, hits give high values. The procedure, abridged:
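Readout is yeast growth inhibition versus vehicle-treated controls, using a strain with cln2 and rad14 alterations exposed to compound.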

Experiment [5] can be described thus: NCI Yeast Anticancer Drug Screen. Data for the bub3 strain (AID 167). Particulars: S. cerevisiae bub3 mutant strain, hits give high values. The procedure, abridged:
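Growth of a checkpoint-deficient yeast mutant is measured after compound exposure. Values represent inhibition relative to vehicle.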

Experiment [6] is described as follows: NCI Yeast Anticancer Drug Screen. Data for the mlh1 rad18 strain (AID 175). The conditions noted are these: S. cerevisiae mlh1 rad18 strain growth inhibition, hits give high values. The procedure, abridged:
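Genetically defined yeast (DNA repair-deficient) exposed to compounds; growth inhibition determined relative to vehicle.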

Where [7] appears, read: at 5.0 µM (retest, dose inferred, filed as 0.5).
Where [8] appears, read: at 50.0 µM (retest, dose inferred, filed as 5.0).

Our source for the growth inhibition values is PubChem BioAssay (NCI).

The structures appear in SMILES notation. About 79,000 compounds went through this panel and 15% of them were active in at least one assay; those are over-represented in the sample as a whole. Unmarked numbers belong to inactive results. The source made the active and inactive calls. No stated cut-off is given here; in the data, active means growth inhibition above about 70%; inactive means the rest.

`O=C1Oc2ccccc2C(=O)/C1=C/N1C(=O)/C(=C/c2ccccc2)NC1=S`: the growth inhibition was -23% in experiment [1] (setting [7]); 31% in experiment [1] (setting [8]); 66.7% in experiment [1] (at 50.0 µM); -25% in experiment [2] (setting [7]); 27% in experiment [2] (setting [8]); 43.3% in experiment [2] (at 50.0 µM). Besides, the growth inhibition in experiment [3] (setting [7]) was -15%; in experiment [3] (setting [8]), 42%; in experiment [3] (at 50.0 µM), 71.7% (active); in experiment [4] (setting [7]), 4%; in experiment [4] (setting [8]), 37%; in experiment [4] (at 50.0 µM) it was 60.6%. The growth inhibition is -6% in experiment [5] (setting [7]); 45% in experiment [5] (setting [8]); 53.5% in experiment [5] (at 50.0 µM); -33% in experiment [6] (setting [7]); 40% in experiment [6] (setting [8]); 54% in experiment [6] (at 50.0 µM).
As for `Cc1ccc(N=Nc2c(C)c(C#N)c(=S)n(C3OC(CO)C(O)C(O)C3O)c2-c2ccccc2)cc1` (configuration not stated), the growth inhibition is -8% in experiment [1] (setting [7]); -2% in experiment [1] (setting [8]); 35% in experiment [1] (at 50.0 µM); -5% in experiment [2] (setting [7]); 2% in experiment [2] (setting [8]); 50.5% in experiment [2] (at 50.0 µM). Further, the growth inhibition was -1% in experiment [3] (setting [7]); 12% in experiment [3] (setting [8]); 65.2% in experiment [3] (at 50.0 µM); 12% in experiment [4] (setting [7]); 15% in experiment [4] (setting [8]); 46% in experiment [4] (at 50.0 µM). Moreover, the growth inhibition in experiment [5] (setting [7]) is -4%; in experiment [5] (setting [8]) it was -10%; in experiment [5] (at 50.0 µM), 42%; in experiment [6] (setting [7]) it was -17%; in experiment [6] (setting [8]), 21%; in experiment [6] (at 50.0 µM) it was 68.8%.
Consider `CCOc1c(N=Nc2ccccc2Cl)c(C)nn1C(=S)S`, for which the growth inhibition in experiment [1] (setting [7]) is -9%; in experiment [1] (setting [8]) it was 36%; in experiment [1] (at 50.0 µM) it was 89.3% (active); in experiment [2] (setting [7]), -15%; in experiment [2] (setting [8]), 9%; in experiment [2] (at 50.0 µM), 80.7% (active). For the same compound, the growth inhibition in experiment [3] (setting [7]) is 8%; in experiment [3] (setting [8]), 4%; in experiment [3] (at 50.0 µM), 77.3% (active); in experiment [4] (setting [7]) it was -42%; in experiment [4] (setting [8]) it was -6%; in experiment [4] (at 50.0 µM) it was 92.2% (active). In addition, the growth inhibition in experiment [5] (setting [7]) is -20%; in experiment [5] (setting [8]) it was 17%; in experiment [5] (at 50.0 µM), 74% (active); in experiment [6] (setting [7]), -23%; in experiment [6] (setting [8]), 40%; in experiment [6] (at 50.0 µM) it was 96% (active).
For the compound `CCCCc1ccc(Nc2nc(N)c3[nH]cnc3n2)cc1`, the growth inhibition in experiment [1] (setting [7]) is 19%; in experiment [1] (setting [8]) it was 35%; in experiment [1] (at 50.0 µM), 82.1% (active); in experiment [2] (setting [7]), 25%; in experiment [2] (setting [8]) it was 26%; in experiment [2] (at 50.0 µM), 84% (active). Moreover, the growth inhibition is 18% in experiment [3] (setting [7]); 31% in experiment [3] (setting [8]); 36.1% in experiment [3] (at 50.0 µM); 21% in experiment [4] (setting [7]); 34% in experiment [4] (setting [8]); 16.7% in experiment [4] (at 50.0 µM). The growth inhibition in experiment [5] (setting [7]) is 16%; in experiment [5] (setting [8]), 31%; in experiment [5] (at 50.0 µM) it was 34.7%; in experiment [6] (setting [7]), 22%; in experiment [6] (setting [8]), 40%; in experiment [6] (at 50.0 µM), 91.6% (active).
Regarding `O=S(=O)(NC1CCCCC1)c1ccc2c(c1)OCCOCCOCCOCCO2`, the growth inhibition in experiment [1] (setting [7]) is 7%; in experiment [1] (setting [8]) it was 22%; in experiment [1] (at 50.0 µM) it was 40.3%; in experiment [2] (setting [7]), 9%; in experiment [2] (setting [8]), 37%; in experiment [2] (at 50.0 µM), 23.8%. Besides, the growth inhibition in experiment [3] (setting [7]) is 0%; in experiment [3] (setting [8]), 63%; in experiment [3] (at 50.0 µM) it was 70.7% (active); in experiment [4] (setting [7]) it was -7%; in experiment [4] (setting [8]) it was 39%; in experiment [4] (at 50.0 µM), 36%. For the same compound, the growth inhibition in experiment [5] (setting [7]) was -24%; in experiment [5] (setting [8]) it was 53%; in experiment [5] (at 50.0 µM), 73.2% (active); in experiment [6] (setting [7]) it was 5%; in experiment [6] (setting [8]), 31%; in experiment [6] (at 50.0 µM) it was 65.5%.
Take `Cc1cc(C)nc(NS(=O)(=O)c2ccc(NC(=O)c3cccnc3Nc3cccc(Cl)c3)cc2)n1`: the growth inhibition is -2% in experiment [1] (setting [7]); 33% in experiment [1] (setting [8]); 45.9% in experiment [1] (at 50.0 µM); -9% in experiment [2] (setting [7]); 34% in experiment [2] (setting [8]); 13.1% in experiment [2] (at 50.0 µM). The growth inhibition in experiment [3] (setting [7]) is 6%; in experiment [3] (setting [8]), 51%; in experiment [3] (at 50.0 µM), 54.9%; in experiment [4] (setting [7]), -10%; in experiment [4] (setting [8]), 35%; in experiment [4] (at 50.0 µM), 22.1%. Further, the growth inhibition in experiment [5] (setting [7]) is -6%; in experiment [5] (setting [8]), 41%; in experiment [5] (at 50.0 µM) it was 25.5%; in experiment [6] (setting [7]) it was -1%; in experiment [6] (setting [8]) it was 53%; in experiment [6] (at 50.0 µM), 81.5% (active).
`COc1ccc(C(=O)C(c2ccc(OC)cc2)C2(O)C(=O)Nc3c(Cl)cc(Cl)cc32)cc1` (configuration not stated): the growth inhibition in experiment [1] (setting [7]) was 37%; in experiment [1] (setting [8]), 37%; in experiment [1] (at 50.0 µM), 91% (active); in experiment [2] (setting [7]) it was -20%; in experiment [2] (setting [8]), -20%; in experiment [2] (at 50.0 µM), 92.3% (active). Moreover, the growth inhibition in experiment [3] (setting [7]) was 8%; in experiment [3] (setting [8]), 8%; in experiment [3] (at 50.0 µM), 90% (active); in experiment [4] (setting [7]), 25%; in experiment [4] (setting [8]), 25%; in experiment [4] (at 50.0 µM), 90.9% (active). Also, the growth inhibition in experiment [5] (setting [7]) is -6%; in experiment [5] (setting [8]) it was -6%; in experiment [5] (at 50.0 µM) it was 90.7% (active); in experiment [6] (setting [7]) it was -18%; in experiment [6] (setting [8]), -18%; in experiment [6] (at 50.0 µM), 90.7% (active).
As for `C=C(CN1CCOCC1)C(=O)c1ccccc1`, the growth inhibition in experiment [1] (setting [7]) was -23%; in experiment [1] (setting [8]) it was 66%; in experiment [1] (at 50.0 µM) it was 74.5% (active); in experiment [2] (setting [7]) it was 18%; in experiment [2] (setting [8]) it was 80% (active); in experiment [2] (at 50.0 µM) it was 90.2% (active). For the same compound, the growth inhibition is 8% in experiment [3] (setting [7]); 73% (active) in experiment [3] (setting [8]); 85.5% (active) in experiment [3] (at 50.0 µM); -16% in experiment [4] (setting [7]); 24% in experiment [4] (setting [8]); 60.9% in experiment [4] (at 50.0 µM). For the same compound, the growth inhibition is 3% in experiment [5] (setting [7]); 72% (active) in experiment [5] (setting [8]); 91% (active) in experiment [5] (at 50.0 µM); -13% in experiment [6] (setting [7]); 92% (active) in experiment [6] (setting [8]); 95% (active) in experiment [6] (at 50.0 µM).
Consider `O=C(NCCNCCNCCNC(=O)c1cc(-c2ccccc2)nc2ccccc12)c1cc(-c2ccccc2)nc2ccccc12`, for which the growth inhibition was -16% in experiment [1] (setting [7]); 57% in experiment [1] (setting [8]); 98.7% (active) in experiment [1] (at 50.0 µM); -10% in experiment [2] (setting [7]); 63% in experiment [2] (setting [8]); 99.2% (active) in experiment [2] (at 50.0 µM). For the same compound, the growth inhibition in experiment [3] (setting [7]) was -7%; in experiment [3] (setting [8]), 41%; in experiment [3] (at 50.0 µM), 98.8% (active); in experiment [4] (setting [7]), 18%; in experiment [4] (setting [8]), 64%; in experiment [4] (at 50.0 µM), 99% (active). Further, the growth inhibition in experiment [5] (setting [7]) is -25%; in experiment [5] (setting [8]), 86% (active); in experiment [5] (at 50.0 µM), 99.2% (active); in experiment [6] (setting [7]) it was -4%; in experiment [6] (setting [8]) it was 88% (active); in experiment [6] (at 50.0 µM), 99% (active).
